± gives the standard deviation.
The sequences below were run on MILI (PIWIL2) piRISC loaded with piRNA #1 (26 nt) (assay: pre-steady-state target cleavage rate (min^-1); guide: piRNA #1 5'p-UGAGGUAGUAGGUUGUAUAGUAUCCA; MIWI and MILI are mouse PIWI proteins and EfPiwi is from a freshwater sponge; tags in brackets are library labels; higher = faster piRNA-guided slicing of the target). Settings: auxiliary factor: 500 nM mouse GTSF1.
Procedure, shortened: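 Using HEPES–potassium acetate buffer at 33 °C, 1 nM active affinity-purified piRISC with a single synthetic guide was mixed with 0.1 nM transcribed, DNA-blocked target RNA library for 0–8 or 0–960 min, with or without 500 nM GTSF1 partner protein. Uncleaved targets were sequenced and normalised to depth and to weakly complementary targets, and three trials were pooled with k3 capped at 0.0001 min^-1. A burst-and-steady-state fit gave the pre-steady-state cleavage rate.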

Sequence	pre-steady-state target cleavage rate
GGAGACCUAUGUAUACAAGCUACUAGCUCA	0.0122 ± 0.0045
GGAGACCUAUGAUUACAUCCUACAACCUCA	0.00871 ± 0.0027
GGAGACCUAUCUAUUACAACCUACUACCUCA	0.0546 ± 0.0098
GGAGACCUAUGAUAACAAGCUACAACCUCA	0.0095 ± 0.0029
GGAGACCUAUCUAUACAACCUACUUACCUCA	0.121 ± 0.015
GGAGACCUUAGUAUACAACCUAGUACCUCA	0.0225 ± 0.0077
GGAGACCUAUCUAUACAACCUUCUUCCUCA	0.00365 ± 0.0029
GGAGACCUAUGAUAUGAACCUACUACGCUCA	< 0.0001
GGAGACCUAUCUAUUGAACCUACUACCUCA	0.0631 ± 0.011
GGAGACCUUAGUAUACAACCUACUAGCUCA	0.00944 ± 0.0043
GGAGACCAUACUAAAGAACCUACUACCUCA	0.11 ± 0.012
GGAGACCUAUGAUAUCAACCUACCUACCUCA	0.00604 ± 0.0032
GGAGACCUAUCUAUACAACCUACUACCAGA	0.104 ± 0.016
GGAGACCUAUGAUAAGAACCUACUUCCUCA	< 0.0001
GGAGACCUUACUUUACAAGCUACUACCUCA	0.232 ± 0.013
GGAGACCUUACAAUUCAACCUACUACCUCA	0.102 ± 0.013
GGAGACCUUACUAUACUACCUAGUACCUCA	0.035 ± 0.0072
GGAGACCUAACUAUAGAACGUACUACCUCA	0.00603 ± 0.0028
GGAGUGGAUUCUAUACAACCUACUACCACA	0.121 ± 0.011
GGAGACCUUACUAUACAUCCAACUACCUCA	0.0082 ± 0.003
GGAGACCUAUCUAAACAACCUACUUCCUCA	0.0303 ± 0.0063
GGAGACCUAUCUAUACAACCUAGAUCCUCA	0.0047 ± 0.0021
GGAGACCUAUGUAUACAACCUACUACCUCCA	0.0928 ± 0.016
GGAGACGAUAGUAUACUACCUACUACCUCA	0.148 ± 0.012

From the supplement of paper PMC10338343
